Experimental data as given in PubChem BioAssay (NCI).
The panel holds about 83,000 compounds, 20% with a hit somewhere; the sample as a whole holds those more often.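 Interpretation: 100, growth as untreated; towards 0, rising growth inhibition; 0, no net growth; 0 to -100, cell death. Compounds scoring below 10 were considered active.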 Active and inactive are the calls of the source.

test system: NCI-H322M lung; test: NCI-60 one-dose screen, 48 h (100 = growth as untreated, 0 = no growth, -100 = all killed); details: 10 µM unless noted

| Structure (SMILES) | growth |
| --- | --- |
| c1ccc(-c2nc3ccccc3[nH]2)c(OCCCCCOc2ccccc2-c2nc3ccccc3[nH]2)c1 | 103% (inactive) |
| COc1ccc(NC(=O)c2ccc(Nc3ncnc4c3cnn4-c3cccc(F)c3)cc2)cc1 | 103% (inactive) |
| Cc1c2ncccc2nc2[nH]c3ccc(OCCN(C)C)cc3c12 | 13.2% (inactive) |
| Cc1ccc2cnc(N)c(C#Cc3cc(C(=O)Nc4ccc(CN5CCN(C)CC5)c(C(F)(F)F)c4)cnc3C)c2c1 | 17.8% (inactive) |
| Cc1ccc2c(c1)sc1nc(-c3c[nH]c4ccccc34)c(Nc3ccccc3)n12 | 106% (inactive) |
| C(=C(\C1=NCCN1)n1ccc2ccccc21)/c1ccccc1 | 97.7% (inactive) |
| Cc1ccc2c(c1)=C/C(=C\c1cc(-c3ccccc3)[nH]c1O)C(=O)N=2 | 82.2% (inactive) |
| Cc1cc(Cl)nc(N2CCN(CCNc3ccnc4cc(Cl)ccc34)CC2)n1 | 75.2% (inactive) |
| O=C(NNc1nc2cc(F)ccc2n2c(CN3CCOCC3)ccc12)c1ccccc1 | 25.1% (inactive) |
| CCN(CC)CCOc1ccc(/C(=C(\C)Cc2ccc(OC)cc2)c2ccc(OC(=O)NCc3ccccc3)cc2)cc1 | 80.4% (inactive) |
| COC(=O)c1c2c(c[n+]([O-])c1C)C(=O)C=C(NCc1ccccc1)C2=O | -100% (active) |
| O=S(=O)(Nc1cc(F)cc(F)c1)c1ccc(-c2cnc(C3CC3)o2)cc1 | 63.2% (inactive) |
| COc1ccc2c(c1)CC[C@@H]1[C@@H]2CC[C@]2(C)c3c(cc(C#N)c4c3sc3ccccc34)C[C@@H]12 | 108% (inactive) |
| C=C(c1ccc(C(=O)O)c(F)c1)c1cc2c(cc1C)C(C)(C)CCC2(C)C | 101% (inactive) |
| C[C@@H]1CN(c2cnc(C(=O)Nc3cc(F)cc4cccnc34)cn2)C[C@H](C)N1 | 93.1% (inactive) |
| c1cc(OCCN2CCCCC2)ccc1CNc1ccc2nc(CCC3CCCCC3)[nH]c2c1 | 74.6% (inactive) |
| COc1cc(/C=C/C(=O)c2cc(OC)c(OC)c(OC)c2)ccc1Oc1nc2c(c(=O)n(C)c(=O)n2C)n1C | 0% (active) |
| Clc1cccc(C2Cc3cnccc3-c3[nH]c4ccncc4c32)c1 (stereo unspecified) | 73.2% (inactive) |
| C=CCn1cc(-c2nc3ccccc3s2)c2cc(-c3ccc4c5c(cccc35)C(=O)N(CCO)C4=O)ccc21 | 98.8% (inactive) |
| CC(C)CCC[C@@H](C)[C@H]1CC[C@H]2[C@@H]3CC=C4c5sc(Nc6cc(C(F)(F)F)cc(C(F)(F)F)c6)nc5CC[C@]4(C)[C@H]3CC[C@]12C | 99.1% (inactive) |
| COc1ccccc1/C=C/C(=O)Nc1ccc(F)cc1 | 104% (inactive) |
| c1ccc(-c2ccc3c(c2)C2(CCNCC2)CN3)cc1 | 102% (inactive) |
| CN(C)c1ccc(C(=S)c2ccc(N(C)C)cc2)cc1 | 103% (inactive) |
| CCN(CC)CCCNc1cc(OC)c(OC)c2cccnc12 | 85.1% (inactive) |
| COc1cc(/C=C2\C(=O)N(CCCOc3cc(O)c4c(=O)cc(-c5ccccc5)oc4c3)c3ccccc32)cc(OC)c1O | 89.9% (inactive) |
| COC12C=C/C(=C(/C(=O)OCc3cncnc3)C(=O)CCCCCCCCC3(OC)C=C/C(=C(/C(=O)OCc4cncnc4)C(=O)CCCCCCCC1)O3)O2 | -66% (active) |

test system: HOP-62 NSCLC; test: as above; details: 10 µM unless noted

| Structure (SMILES) | growth |
| --- | --- |
| O=C1CCCCN1c1ccc(C2=NCCCN2)cc1 | 101% (inactive) |
| O=C(Oc1ccc2c(c1)sc1nc(-c3ccccc3)[nH]c(=O)c12)C(F)(F)F | 39.3% (inactive) |
| CCNC(=O)N1CCc2c(Br)c3c(c(OC)c2C1Cc1ccc(OC)cc1)OCO3 (stereo unspecified) | 36.3% (inactive) |
| Cc1ccccc1N1CCN(C(=S)c2ccccc2)CC1 | 95.2% (inactive) |
| CS(=O)(=O)Nc1cc(-c2ccc3ncnc(Nc4ccc(F)c(Cl)c4)c3c2)ccc1Cl | 64.7% (inactive) |
| Fc1cc2[nH]ncc2c2c3c(c(-c4cn[nH]c4C(F)(F)F)nc12)CCCC3 | -1.79% (active) |
| COc1ccc(CNc2ccc3nc(NC(=O)CN4CCCCCC4)sc3c2)cc1 | 113% (inactive) |
| COc1c2c(cc3c1C(=O)N[C@@H]1[C@@H](O)[C@@H](O)[C@H](O)C[C@@H]31)OCCO2 | 99.9% (inactive) |
| CCN1C(=O)N(c2ccccc2)C2NC(=S)N(/N=C/C=C/c3ccccc3OC)C21 (stereo unspecified) | 35.1% (inactive) |
| CSc1nc2ccc(C)cc2cc1/C=C1/C=C(c2ccccc2)NC1=O | 72.8% (inactive) |
| CC1=Nc2cnc(Nc3ccc(N4CCCCC4)cc3)nc2Nc2ccccc21 | 94.4% (inactive) |
| Nc1c(C(=O)Nc2cccc3ncccc23)sc2nc3c(cc12)CN(Cc1ccccc1)CC3 | 73.1% (inactive) |
| COCCn1cc(-c2nc(-c3cn(CCOC)c4ncccc34)cs2)c2cc(F)ccc21 | 74.4% (inactive) |
| COC(=O)[C@]1(C)CCC[C@]2(C)[C@H]3C[C@@H]4[C@H]5[C@@H]6CC/C(=N\OCC/C(N)=N/O)[C@H]5[C@@]3(CC[C@H]21)CC4(C(C)C)O6 | 80.8% (inactive) |
| c1ccc(-c2nc3ccccc3[nH]2)c(OCCCCCOc2ccccc2-c2nc3ccccc3[nH]2)c1 | 124% (inactive) |
| COc1ccc(NC(=O)c2ccc(Nc3ncnc4c3cnn4-c3cccc(F)c3)cc2)cc1 | 101% (inactive) |
| Cc1c2ncccc2nc2[nH]c3ccc(OCCN(C)C)cc3c12 | 29.3% (inactive) |
| Cc1ccc2cnc(N)c(C#Cc3cc(C(=O)Nc4ccc(CN5CCN(C)CC5)c(C(F)(F)F)c4)cnc3C)c2c1 | -35.9% (active) |
| Cc1ccc2c(c1)sc1nc(-c3c[nH]c4ccccc34)c(Nc3ccccc3)n12 | 96.1% (inactive) |
| C(=C(\C1=NCCN1)n1ccc2ccccc21)/c1ccccc1 | 96.3% (inactive) |

| Structure (SMILES) | growth |
| --- | --- |
| Cc1ccc2c(c1)=C/C(=C\c1cc(-c3ccccc3)[nH]c1O)C(=O)N=2 | 52% (inactive) |
| Cc1cc(Cl)nc(N2CCN(CCNc3ccnc4cc(Cl)ccc34)CC2)n1 | 68.2% (inactive) |
| O=C(NNc1nc2cc(F)ccc2n2c(CN3CCOCC3)ccc12)c1ccccc1 | 14.6% (inactive) |
| CCN(CC)CCOc1ccc(/C(=C(\C)Cc2ccc(OC)cc2)c2ccc(OC(=O)NCc3ccccc3)cc2)cc1 | 79.7% (inactive) |
| COC(=O)c1c2c(c[n+]([O-])c1C)C(=O)C=C(NCc1ccccc1)C2=O | -95.3% (active) |
| O=S(=O)(Nc1cc(F)cc(F)c1)c1ccc(-c2cnc(C3CC3)o2)cc1 | 40.9% (inactive) |
| COc1ccc2c(c1)CC[C@@H]1[C@@H]2CC[C@]2(C)c3c(cc(C#N)c4c3sc3ccccc34)C[C@@H]12 | 99.5% (inactive) |
| C=C(c1ccc(C(=O)O)c(F)c1)c1cc2c(cc1C)C(C)(C)CCC2(C)C | 76.4% (inactive) |
| C[C@@H]1CN(c2cnc(C(=O)Nc3cc(F)cc4cccnc34)cn2)C[C@H](C)N1 | 83.8% (inactive) |
| c1cc(OCCN2CCCCC2)ccc1CNc1ccc2nc(CCC3CCCCC3)[nH]c2c1 | 54.2% (inactive) |
| COc1cc(/C=C/C(=O)c2cc(OC)c(OC)c(OC)c2)ccc1Oc1nc2c(c(=O)n(C)c(=O)n2C)n1C | -40.8% (active) |
| Clc1cccc(C2Cc3cnccc3-c3[nH]c4ccncc4c32)c1 (stereo unspecified) | 67.3% (inactive) |
| C=CCn1cc(-c2nc3ccccc3s2)c2cc(-c3ccc4c5c(cccc35)C(=O)N(CCO)C4=O)ccc21 | 90.6% (inactive) |
| CC(C)CCC[C@@H](C)[C@H]1CC[C@H]2[C@@H]3CC=C4c5sc(Nc6cc(C(F)(F)F)cc(C(F)(F)F)c6)nc5CC[C@]4(C)[C@H]3CC[C@]12C | 81.9% (inactive) |
| COc1ccccc1/C=C/C(=O)Nc1ccc(F)cc1 | 88.7% (inactive) |
| c1ccc(-c2ccc3c(c2)C2(CCNCC2)CN3)cc1 | 95.2% (inactive) |
| CN(C)c1ccc(C(=S)c2ccc(N(C)C)cc2)cc1 | 65.8% (inactive) |
| CCN(CC)CCCNc1cc(OC)c(OC)c2cccnc12 | 58.3% (inactive) |
| COc1cc(/C=C2\C(=O)N(CCCOc3cc(O)c4c(=O)cc(-c5ccccc5)oc4c3)c3ccccc32)cc(OC)c1O | 71.7% (inactive) |
| COC12C=C/C(=C(/C(=O)OCc3cncnc3)C(=O)CCCCCCCCC3(OC)C=C/C(=C(/C(=O)OCc4cncnc4)C(=O)CCCCCCCC1)O3)O2 | 9.7% (active) |
